According to PubChem BioAssay AID1558 (National Center for Advancing Translational Sciences (NCATS), 2009):
Results filed as inconclusive are left out. Unmarked numbers belong to inactive results. Activity calls are given as the source filed them. Calls come from the whole dose curve; as a rule, active = well fitted inhibition curve with a large enough effect; inconclusive = small, poorly fitted or top-dose-only effect; inactive = flat fitted curve, though single readings scatter.

Each molecule was assayed against Microtubule-associated protein tau (Homo sapiens) (UniProt P10636) (assay: Confirmation Concentration-Response Assay for Inhibitors of Tau Fibril Formation, Thioflavin T Binding). Conditions: recombinant tau K18 P301L (four-repeat tau fragment) heparin fibrillization, ThT fluorescence; series mostly up to 100 µM; activity change, negative = inhibition: at the top concentration.
Text: NIH Molecular Libraries Probe Production Network [MLPCN] NIH Chemical Genomics Center [NCGC] MLPCN Grant: X01 MH083262-01 Assay Provider: Carlo Ballatore, University of Pennsylvania NCGC Assay Overview: The microtubule-associated protein tau is an abundant protein in the axons of neurons that stabilizes microtubules. With its ability to modulate microtubule dynamics, tau contributes directly or indirectly, to key structural and regulatory cellular functions. Particularly important is the influence tau exerts on axonal transport, which allows signaling molecules, trophic factors and other essential cellular constituents to travel along the axons. Under pathological conditions, tau becomes sequestered into insoluble aggregates called neurofibrillary tangles. This phenomenon is believed to have pathological consequences by promoting axonal transport deficits that ultimately lead to synaptic dysfunction and neuronal loss. To identify inhibitors of tau aggregation, a heparin-induced tau fibril formation assay was used that employed a recombinantly expressed fragment of tau, K18 (Q242-E372), bearing a P301L mutation (Gustke et al. 1994; Hong et al. 1998). This assay monitors tau fibrillization by Thioflavin T (ThT) fluorescence. Gustke, N., B. Trinczek, et al. (1994). "Domains of tau protein and interactions with microtubules." Biochemistry 33(32): 9511-22. Hong, M., V. Zhukareva, et al. (1998). "Mutation-specific functional impairments in distinct tau isoforms of hereditary FTDP-17." Science 282(5395): 1914-7. Li, W. and V. M. Lee (2006). "Characterization of two VQIXXK motifs for tau fibrillization in vitro." Biochemistry 45(51): 15692-701. von Bergen, M., S. Barghorn, et al. (2001). "Mutations of tau protein in frontotemporal dementia promote aggregation of paired helical filaments by enhancing local beta-structure." J Biol Chem 276(51): 48165-74.
For screening, 2 uL/well human K18 P301L (15 uM unlabeled and 0.24 uM Alexa 594-labeled tau, final concentrations) in reagent buffer (100 mM sodium acetate pH 7) was dispensed into black solid 1536-well plates (Grenier) using a solenoid-based dispenser. Following transfer of 23 nL compound or DMSO vehicle by a pin tool, 2 uL/well heparin (20 uM final concentration) in reagent buffer was added and the plate centrifuged 15 s at 1000 RPM. Plates were incubated 6 hr at 37 C and then 1 uL/well ThT (30 uM final concentration) was added. After a 1 hr ambient incubation, the plates were read by an Envision (Perkin Elmer) to monitor ThT fluorescence (450/8 nm excitation and 510/23 nm emission). Keywords: NIH Roadmap, MLPCN, MLI, MLSMR, NCGC, qHTS, tau, tauopathies, Alzheimer's disease, fibril, neurodegeneration, aggregation

Chain of Microtubule-associated protein tau (Homo sapiens) (P10636 561-689 P618L limits assumed): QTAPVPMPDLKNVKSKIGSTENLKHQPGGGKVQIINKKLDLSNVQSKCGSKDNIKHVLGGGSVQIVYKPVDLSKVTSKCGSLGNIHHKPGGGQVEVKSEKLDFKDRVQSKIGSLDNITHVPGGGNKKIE

Structure (SMILES)	Potency	activity change, negative = inhibition
Oc1ccccc1CNc1cccc2cccnc12	39.8 µM (active)	
O=C(O)CSc1cc(NS(=O)(=O)c2cccc([N+](=O)[O-])c2)c2ccccc2c1O	2 µM (active)	
COC(=O)C1CCc2sc(N)c(C(=O)OCc3ccccc3)c21 (stereo not given)		-25.7% [at 57.1 µM]
CCN(CC)C(=O)c1nn(-c2ccc(OC)cc2)c(=O)c2c(N)scc12	10 µM (active)	
COc1cc(/C=N/N=C2/NC(=O)C(CC(=O)O)S2)ccc1OCc1ccc(Cl)cc1 (stereo not given)		-9.55%
COc1ccc(OC)c(NC(=O)c2c(NCc3cccs3)sc3c2CCCC3)c1		-23.9% [at 57.1 µM]
CC(=O)Nc1sc(C)c2cnn(-c3ccccc3)c(=O)c12		-10.9% [at 57.1 µM]
CN(C)c1ccc(-c2cc[nH]c(=O)c2N)cc1	1.58 µM (active)	
Cc1nc2ccccc2oc1=O		-2.55%
Cc1ccc(NCc2cc3cc4c(cc3n(CC(=O)Nc3ccc(C)cc3)c2=O)OCCO4)cc1		-0.6%
Nc1nc2cc(S(=O)(=O)NC3=NCCCCC3)ccc2s1	20 µM (active)	
CCOC(=O)c1c(N)sc2c1CN(C)CC2		-12.4% [at 57.1 µM]
CCn1c(CSc2nccn2C)nc2cc(C(=O)O)ccc21	39.8 µM (active)	
O=C(O)CC1S/C(=N/N=C/c2ccc(-c3ccccc3[N+](=O)[O-])o2)NC1=O (stereo not given)	11.2 µM (active)	
CCn1nccc1C(=O)Nc1cc(Cl)cc(Cl)c1		-4.3%
O=C(Cc1ccccc1)Nc1sc2c(c1C(=O)Nc1ccc(Br)cc1)CCCC2		2.19% [at 57.1 µM]
COC(=O)c1c(NC(=O)C(C)(C)C)sc2c1C(C(=O)OC)CC2 (stereo not given)		-17.1%
O=C(Nc1ccc(-c2nc3ccccc3o2)cc1)c1ccc(N2CCOCC2)c([N+](=O)[O-])c1	1.12 µM (active)	
O=C(Nc1sc2c(c1C(=O)Nc1cccc(Cl)c1)CCCC2)c1cccs1	3.55 µM (active)	
CC(=O)Nc1nc(C)c(-c2csc(Nc3ccc(O)cc3)n2)s1	15.8 µM (active)	

Structure (SMILES)	Potency	activity change, negative = inhibition
CC(C)Cn1c(O)c(/C=C2\C=NN=C2c2ccccc2)sc1=S		-19.8%
COC(=O)CSc1nc2ccc(NC(=O)CSc3nnnn3Cc3ccccc3)cc2s1		-10.2%
COc1ccc(NC(=O)C2CCN(S(=O)(=O)c3c(C)noc3/C=C/c3cccs3)CC2)cc1Cl		-9.5%
CN(c1ccccc1)S(=O)(=O)c1nnc(NC(=O)C2CCCCC2)s1	22.4 µM (active)	
O=C(O)CC1S/C(=N/N=C/c2ccc(-c3ccc(Cl)cc3[N+](=O)[O-])o2)NC1=O (stereo not given)	1.58 µM (active)	
Cn1sc(NC(=O)c2ccccc2)nc1=O		-0.876% [at 57.1 µM]
COC(=O)c1c(NC(=O)CCCOc2cccc(C)c2)sc2c1C(C(=O)OC)CC2 (stereo not given)	1.78 µM (active)	
Cc1cccc(NC(=O)c2c(NC(=O)c3ccccc3)sc3c2CCCC3)c1	7.94 µM (active)	
COc1ccc2[nH]c(=O)c(CNc3ccccc3OC)cc2c1	25.1 µM (active)	
Nc1nn(-c2ccccc2)c(=O)c2c(N)scc12	5.01 µM (active)	
COc1cccc(/C=C2/SC(=S)N(CC(=O)Nc3nnc(C)s3)C2=O)c1		4.72% [at 57.1 µM]
O=S(=O)(c1ccc(NC(=S)N/N=C/c2ccc(N3CCOCC3)cc2)cc1)N1CCOCC1		-9.1%
CCOC(=O)c1nn(-c2ccc(Cl)cc2)c(=O)c2c(N)scc12	2.24 µM (active)	
Nc1cc(-c2ccccc2)c[nH]c1=O	8.91 µM (active)	
COc1c(Cl)cccc1NC(=O)c1c(NC(=O)Cc2ccccc2)sc2c1CCCC2		-15.4% [at 57.1 µM]
Nc1scc2c(C(=O)N3CCOCC3)nn(-c3ccccc3)c(=O)c12	11.2 µM (active)	
COc1cccc(/C=C2/SC(=S)N(CC(=O)Nc3nccs3)C2=O)c1		-10.2% [at 57.1 µM]
CCOC(=O)c1nn(-c2ccc(OC)cc2)c(=O)c2c(NC(=O)Cc3ccccc3)scc12		-28.9% [at 57.1 µM]
Cc1ccc(NC(=O)c2c(NC(=O)Cc3ccccc3)sc3c2CCCC3)cc1		-10.5% [at 57.1 µM]
COc1ccc2c(c1)c(CC(=O)N1CCOCC1)c(C)n2C(=O)c1ccc(Cl)cc1		-12.2%
